Screen size: about 5,500 compounds; about 2,000 (36%) were called active. Inconclusive results (about 18%) are left out. No stated cut-off is given here; in the data, active means normalized growth mostly below about 0.91 (no sharp cut-off); inconclusive means no clear call, values can overlap the other calls; inactive means mostly above about 0.92. This is one part of the list.
Test: chemical genetic growth profiling, strain panel (AID 1159580);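 further: tested at 20 µM; growth read once vehicle control cultures reached saturation at 30 °C; 1 = growth at the plate median or of vehicle wells; lower values mean less growth of the strain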
Conditions: growth OD

Measured: normalized growth

CCOC(N)=O
inactive: S. cerevisiae deletion strains, locus YJR075W, strain HOC1, active compounds read low 1.01 | S. cerevisiae deletion strains, locus YKL009W, strain mrt4, active compounds read low 1.02 | S. cerevisiae deletion strains, locus YKL068W, active compounds read low 1.01 | S. cerevisiae deletion strains, locus YKL085W, strain MDH1 (second series), active compounds read low 1 | S. cerevisiae deletion strains, locus YKL085W, strain MDH1, active compounds read low 1 | S. cerevisiae deletion strains, locus YKL160W, strain elf1, active compounds read low 0.994 | S. cerevisiae deletion strains, locus YKL190W, strain CNB1, active compounds read low 1 | S. cerevisiae deletion strains, locus YKR001C, strain vps1, active compounds read low 1.01 | S. cerevisiae deletion strains, locus YKR026C, strain gcn3, active compounds read low 0.992 | S. cerevisiae deletion strains, locus YKR091W, strain srl3, active compounds read low 0.992 | S. cerevisiae deletion strains, locus YLL001W, strain dnm1, active compounds read low 1.01 | S. cerevisiae deletion strains, locus YLL026W, active compounds read low 0.998 | S. cerevisiae deletion strains, locus YLL041C, strain sdh2, active compounds read low 0.995 | S. cerevisiae deletion strains, locus YLR027C, strain aat2, active compounds read low 0.996 | S. cerevisiae deletion strains, locus YLR039C, strain RIC1, active compounds read low 1.01 | S. cerevisiae deletion strains, locus YLR058C, strain SHM2, active compounds read low 1 | S. cerevisiae deletion strains, locus YLR102C, strain apc9, active compounds read low 1.02 | S. cerevisiae deletion strains, locus YLR113W, strain HOG1, active compounds read low 0.989 | S. cerevisiae deletion strains, locus YLR221C, strain rsa3, active compounds read low 0.992 | S. cerevisiae deletion strains, locus YLR258W, strain gsy2, active compounds read low 0.99 | S. cerevisiae deletion strains, locus YLR262C, strain YPT6 (second series), active compounds read low 0.998 | S. cerevisiae deletion strains, locus YLR262C, strain YPT6, active compounds read low 0.977 | S. cerevisiae deletion strains, locus YLR268W, strain sec22, active compounds read low 1 | S. cerevisiae deletion strains, locus YLR320W, strain mms22, active compounds read low 0.988 | S. cerevisiae deletion strains, locus YLR330W, strain CHS5, active compounds read low 1.01 | S. cerevisiae deletion strains, locus YLR342W, strain FKS1 (second series), active compounds read low 1.04 | S. cerevisiae deletion strains, locus YLR342W, strain FKS1, active compounds read low 0.987 | S. cerevisiae deletion strains, locus YLR357W, strain rsc2, active compounds read low 0.97 | S. cerevisiae deletion strains, locus YLR370C, strain arc18, active compounds read low 0.995 | S. cerevisiae deletion strains, locus YLR371W, strain rom2, active compounds read low 1.02 | S. cerevisiae deletion strains, locus YLR384C, strain iki3, active compounds read low 0.999 | S. cerevisiae deletion strains, locus YLR418C, strain cdc73, active compounds read low 0.996 | S. cerevisiae deletion strains, locus YML016C, strain PPZ1, active compounds read low 0.997 | S. cerevisiae deletion strains, locus YML032C, strain rad52, active compounds read low 1.02 | S. cerevisiae deletion strains, locus YML120C, strain ndi1, active compounds read low 1.02 | S. cerevisiae deletion strains, locus YML124C, strain tub3, active compounds read low 0.995 | S. cerevisiae deletion strains, locus YMR058W, strain fet3, active compounds read low 1 | S. cerevisiae deletion strains, locus YMR078C, strain ctf18, active compounds read low 1.01 | S. cerevisiae deletion strains, locus YMR125W, strain sto1, active compounds read low 0.986 | S. cerevisiae deletion strains, locus YMR129W, active compounds read low 1 | S. cerevisiae deletion strains, locus YMR205C, strain PFK2, active compounds read low 0.982 | S. cerevisiae deletion strains, locus YMR223W, strain ubp8, active compounds read low 1.02 | S. cerevisiae deletion strains, locus YMR231W, strain pep5, active compounds read low 0.995 | S. cerevisiae deletion strains, locus YMR263W, strain SAP30, active compounds read low 0.998 | S. cerevisiae deletion strains, locus YMR307W, strain GAS1, active compounds read low 1.02 | S. cerevisiae deletion strains, locus YNL067W, strain RPL9B, active compounds read low 0.999 | S. cerevisiae deletion strains, locus YNL071W, strain lat1, active compounds read low 1.01 | S. cerevisiae deletion strains, locus YNL128W, strain TEP1, active compounds read low 1.01 | S. cerevisiae deletion strains, locus YNL153C, strain GIM3, active compounds read low 0.995 | S. cerevisiae deletion strains, locus YNL183C, strain NPR1, active compounds read low 0.925 | S. cerevisiae deletion strains, locus YNL209W, strain ssb2, active compounds read low 1 | S. cerevisiae deletion strains, locus YNL233W, strain BNI4, active compounds read low 1 | S. cerevisiae deletion strains, locus YNL248C, strain rpa49, active compounds read low 1 | S. cerevisiae deletion strains, locus YNL250W, strain rad50, active compounds read low 1.02 | S. cerevisiae deletion strains, locus YNL271C, strain bni1, active compounds read low 1.02 | S. cerevisiae deletion strains, locus YNL298W, strain CLA4, active compounds read low 1.02 | S. cerevisiae deletion strains, locus YNL307C, strain MCK1, active compounds read low 1.01 | S. cerevisiae deletion strains, locus YNL322C, strain KRE1 (second series), active compounds read low 0.994 | S. cerevisiae deletion strains, locus YNL322C, strain KRE1, active compounds read low 1 | S. cerevisiae deletion strains, locus YNR049C, strain mso1, active compounds read low 1.01 | S. cerevisiae deletion strains, locus YNR052C, strain pop2, active compounds read low 1.01 | S. cerevisiae deletion strains, locus YOL006C, strain TOP1, active compounds read low 1 | S. cerevisiae deletion strains, locus YOL012C, strain htz1 1.41 | S. cerevisiae deletion strains, locus YOL147C, strain pex11, active compounds read low 1.01 | S. cerevisiae deletion strains, locus YOR001W, strain rrp6, active compounds read low 0.994 | S. cerevisiae deletion strains, locus YOR061W, strain CKA2, active compounds read low 1 | S. cerevisiae deletion strains, locus YOR069W, strain VPS5, active compounds read low 1 | S. cerevisiae deletion strains, locus YOR070C, strain gyp1, active compounds read low 0.991 | S. cerevisiae deletion strains, locus YOR080W, strain dia2, active compounds read low 0.994 | S. cerevisiae deletion strains, locus YOR083W, strain WHI5, active compounds read low 1 | S. cerevisiae deletion strains, locus YOR106W, strain vam3, active compounds read low 0.998 | S. cerevisiae deletion strains, locus YOR136W, strain idh2, active compounds read low 1.01 | S. cerevisiae deletion strains, locus YOR144C, strain elg1, active compounds read low 1.01 | S. cerevisiae deletion strains, locus YOR184W, strain ser1, active compounds read low 1.01 | S. cerevisiae deletion strains, locus YOR231W, strain MKK1, active compounds read low 1 | S. cerevisiae deletion strains, locus YOR265W, strain rbl2, active compounds read low 0.986 | S. cerevisiae deletion strains, locus YOR270C, strain vph1, active compounds read low 1 | S. cerevisiae deletion strains, locus YOR290C, strain snf2, active compounds read low 0.997 | S. cerevisiae deletion strains, locus YOR316C, strain cot1, active compounds read low 1.02 | S. cerevisiae deletion strains, locus YPL051W, strain arl3, active compounds read low 1 | S. cerevisiae deletion strains, locus YPL055C, strain LGE1, active compounds read low 0.976 | S. cerevisiae deletion strains, locus YPL078C, strain atp4, active compounds read low 0.989 | S. cerevisiae deletion strains, locus YPL106C, strain sse1, active compounds read low 0.969 | S. cerevisiae deletion strains, locus YPL240C, strain hsp82, active compounds read low 0.995 | S. cerevisiae deletion strains, locus YPL241C, strain CIN2, active compounds read low 0.992 | S. cerevisiae deletion strains, locus YPL256C, strain CLN2, active compounds read low 0.987 | S. cerevisiae deletion strains, locus YPR119W, strain clb2, active compounds read low 1.01 | S. cerevisiae deletion strains, locus YPR141C, strain kar3, active compounds read low 1.01 | S. cerevisiae deletion strains, locus YPR163C, strain tif3, active compounds read low 1.01 | S. cerevisiae deletion strains, locus YPR167C, strain met16, active compounds read low 1.01 | S. cerevisiae deletion strains, strain wtn01, active compounds read low 1 | S. cerevisiae strains, strain wild type, active compounds read low 1.01

Source: PubChem BioAssay AID1159580 (chemical genetic matrix, 2015)
